Sampled rows, rich in hits. Any-hit rate of the full collection: about 3.2%.
GoLoco inh red: RGS12 GoLoco-Gai1 interaction inhibition. AID 880. Gai1:RGS12 GoLoco peptide FP, rhodamine, 10 min. P63096. Potency, µM (highest dose often 61.6 µM), for the others: top-dose activity, negative = inhibition, actives largely listed as inhibitors. 230,000 compounds, 0.44% hits; active = well fitted inhibition curve with a large enough effect, not every such curve was filed as active; inactive = no such curve, though single readings can be large or run the other way; note: nearly all actives have a fitted effect of over 30% in size
Target sequence (P63096 whole entry, looked up): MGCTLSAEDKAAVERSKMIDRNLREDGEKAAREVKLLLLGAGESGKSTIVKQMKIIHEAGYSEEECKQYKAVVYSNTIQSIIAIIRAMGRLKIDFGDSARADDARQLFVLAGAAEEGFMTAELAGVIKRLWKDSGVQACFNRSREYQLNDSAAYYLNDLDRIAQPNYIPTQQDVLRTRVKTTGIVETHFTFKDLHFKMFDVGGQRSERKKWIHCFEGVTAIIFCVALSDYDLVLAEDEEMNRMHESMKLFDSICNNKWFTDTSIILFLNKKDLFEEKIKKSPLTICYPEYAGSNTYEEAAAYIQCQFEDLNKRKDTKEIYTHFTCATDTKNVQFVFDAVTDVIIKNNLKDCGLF
Tau fluor cs: counter-screen for tau fibril formation inhibitors; Potency, µM (titrated, usually from 57.7 µM), for the others: at the top dose activity change, negative = decrease; 280,000 compounds, 0.93% hits; tau K18 P301L Alexa594 fluorescence, heparin fibrillization; note: nearly all actives have a fitted effect of over 55% in size
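Human tau K18 P301L (15 uM unlabeled, 0.24 uM Alexa 594-labeled) in 100 mM sodium acetate pH 7 with 20 uM heparin, 6 hr at 37 C. ThT 30 uM added, 1 hr ambient; Alexa 594 FP and total fluorescence read at 555/632 nm.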
Tau ThT inhib: tau fibrillization inhibition (ThT binding). P10636. recombinant tau K18 P301L (four-repeat tau fragment), heparin-induced fibrillization, ThT fluorescence. Potency, µM (series often up to 57.4 µM), without a hit: top-dose activity, negative = inhibition, hits mostly inhibitors. 270,000 compounds, 2.1% hits. AID 1460; note: nearly all actives have a fitted effect of over 55% in size
Target sequence (P10636 561-689 P618L limits assumed): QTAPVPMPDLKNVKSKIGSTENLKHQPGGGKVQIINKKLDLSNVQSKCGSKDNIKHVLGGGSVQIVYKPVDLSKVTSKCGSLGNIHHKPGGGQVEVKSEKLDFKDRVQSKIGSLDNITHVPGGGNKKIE
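Heparin-induced fibrillization of the P301L-mutant K18 repeat-domain fragment of human tau was followed by ThT binding in quantitative high-throughput format.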
TR SRC2 fluor cs: alters Texas Red total fluorescence, flagging assay interference; TRb/SRC2 Texas Red total fluorescence interference; Potency, µM (top dose mostly 106 µM), inactives show at the highest dose fluorescence change, negative = quenching; 280,000 compounds, 0.29% hits; AID 1479; active = well fitted curve in either direction with a large enough effect; inconclusive = small, poorly fitted or top-dose-only effect
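Flags fluorescent or light-absorbing compounds by total fluorescence, S + 2P, at 555 nm excitation and 632 nm emission. Mixture: 20 nM Texas Red SRC2 peptide, 0.6 uM human TRb LBD, 1 uM T3, 5% DMSO; compound exposure 5 h at ambient temperature.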
Tau fibril FP: inhibitors of human tau fibril formation; P10636; 280,000 compounds, 0.39% hits; K18 P301L tau heparin fibrillization, Alexa594 FP, 6 h; Potency, µM (doses to about 57.7 µM), for the others: at the top dose activity, negative = inhibition, actives largely listed as inhibitors; note: nearly all actives have a fitted effect of over 55% in size
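Quantitative HTS format: compounds meet 15 uM recombinant K18 P301L tau and Alexa 594-tau tracer in 100 mM sodium acetate pH 7; 20 uM heparin triggers fibrillization at 37 C over 6 hr; FP gives the signal.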
TRb SRC2 PPI: disrupts binding of human TR beta to SRC2; AID 1469; 280,000 compounds, 0.065% hits; Potency, µM (titrated, usually from 106 µM), inactives show at the top dose activity change, negative = inhibition, actives largely listed as inhibitors; TRbeta-SRC2 peptide binding, fluorescence polarization; receptor liganded with 1 µM T3; P10828;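 note: plate controls were bound peptide for no effect and peptide without receptor for full effect; nearly all actives have a fitted effect of over 50% in size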
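Compounds were added to 0.6 uM TRb ligand-binding domain and 20 nM Texas Red-labeled SRC2 peptide in Tris buffer containing 1 uM T3, incubated 5 hr at ambient temperature, then read by fluorescence polarization.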
An asterisk follows results filed as active; ? = inconclusive; . = no result shown; ! = not active in a repeat; [ ] = remark or other dose. Unless noted, calls come from the whole dose curve; as a rule, active = well fitted curve in the direction sought with a large enough effect; inconclusive = small, poorly fitted or top-dose-only effect, or another doubt; inactive = no such curve, though single readings can be large; an effect the other way counts as inactive or inconclusive. Unless noted, % is set by controls: 0 for no effect and ±100 for the full control effect; potency is the fitted concentration of half-maximal effect.

SMILES	GoLoco inh red	Tau fluor cs	Tau ThT inhib	TR SRC2 fluor cs	Tau fibril FP	TRb SRC2 PPI
CN(C)c1ncnc2ccc(-c3ccc4c(c3)OCO4)cc12	21.7%	.	.	.	.	.
CC(/C=C/c1ccccc1)=N\Nc1nc(-c2ccccc2)cs1	3.5%	11.2µM*[quencher]	7.94µM*	-3.2%	11.4%	0.8%
CN1C(=O)/C(=C/C=C2\SCCN2C)N(C)C1=S	5.3%	-15.0%	28.2µM*	-3.4%	-8.4%	-0.9%
CCOC(=O)C1=C(c2ccccc2)N=c2s/c(=C\c3ccc(O)cc3)c(=O)n2C1c1cccs1 (stereo unspecified)	214.8%	8.91µM*[quencher]	?	-0.1%	31.6µM*	9.0%
COc1cccc2c1C(=O)c1c(O)c3c(c(O)c1C2=O)C[C@@](O)(C(=O)CO)C[C@@H]3O[C@H]1C[C@H](N)[C@H](O)[C@H](C)O1	2.82µM*	-6.0%	3.16µM*	100µM*[fluorescent]	25.1µM*	22.4µM*!
CO[C@H]1COC(=O)[C@H](C)NC(=O)C/C=C\[C@@H](C)[C@H](OC)COC(=O)C/C=C\[C@@H]1C	.	-2.8%[11.6 µM]	-5.5%[11.5 µM]	3.9%[11.2 µM]	-13.5%[11.6 µM]	1.3%[11.2 µM]
CC(c1ccccc1)C1OCC(C[N+]2(C)CCCCC2)O1 (stereo unspecified)	10µM*	-11.0%	-10.6%	0.3%	-0.2%	-5.2%
O=C(N/N=C/c1ccc(N2CCOCC2)s1)c1ccccc1Br	16.7%	-12.0%	?	-1.1%	2.7%	-1.4%
NS(=O)(=O)c1ccc(NC2=CC(c3ccc([N+](=O)[O-])cc3)N(c3ccc(S(N)(=O)=O)cc3)C2=O)cc1 (stereo unspecified)	4.4%	12.6µM*[quencher]	?	-7.4%	-14.5%	-0.7%
CCC1=NN2C(=N)/C(=C\c3ccc(OCc4cc(=O)n5nc(CC)sc5n4)c(OC)c3)C(=O)N=C2S1	9.7%	-21.6%	11.2µM*	-2.2%	-11.1%	4.4%
CNc1ccccc(-c2ccc3cc4c(cc3n2)OCO4)c1=O	-1.9%	?	5.01µM*	-4.6%	-14.5%	-2.9%
O=C1C[C@@H](O)[C@@H](O)[C@H]2[C@@H]3C(=O)N(Cc4ccccc4)C(=O)[C@@H]3CC[C@H]12	.	-2.9%[11.6 µM]	-3.9%[11.5 µM]	0.0%[11.2 µM]	-4.6%[11.6 µM]	-1.8%[11.2 µM]
Cc1c(NC(=O)/C(C#N)=C/c2ccc(-c3ccccc3Cl)o2)c(=O)n(-c2ccccc2)n1C	-4.6%	-9.8%	?	-3.8%	7.6%	3.9%
CCCCC(=O)N(C)C	9.5%	.	.	-0.2%	.	2.8%
Cc1ccc(N=Nc2c(C)[nH]n(C(N)=S)c2=O)cc1C	14.4%	-3.9%	4.47µM*	-3.2%	5.3%	1.3%
COc1ccc(-c2ccc(C3C4C=CCCC4(C)C(=O)N3Cc3ccccc3)c(F)c2)cc1 (stereo unspecified)	.	.	.	-0.8%	.	3.2%
Cc1c(Cc2ccccc2)sc(/N=C/c2ccc3ccccc3c2)c1C(N)=O	40.8%	-18.8%	-16.2%	-1.2%	3.1%	4.8%
CCOc1ccccc1Nc1cc(-c2ccccc2)nc(C)n1	.	-18.5%	-11.0%	3.9%	2.2%	-2.8%
O=C1CC(c2ccccc2)=NN1c1nc(-c2ccccc2)cs1	33.7%	?	10µM*	31.6µM*[quencher]	?	?
O=C1Nc2ccccc2/C1=C/c1cccnc1	14.2%	-9.6%	?	-0.5%	1.1%	5.6%
CN1/C(=C/C=N/NC(=O)c2ccc([N+](=O)[O-])cc2)C(C)(C)c2ccccc21	76.0%	?	6.31µM*	-8.7%	-6.4%	3.2%
CC(=Nc1cccc(C)c1)c1sc2ccccc2c1O	-0.6%	?	?	0.0%	13.4%	3.8%
Cc1ccc([N+](=O)[O-])c(N)c1	10.2%	.	.	-1.5%	.	4.9%

Compound activity from PubChem BioAssay.
